Screening data from PubChem.
B2AR arrestin ag: beta-arrestin recruitment by human beta2-adrenergic receptor ligands; HTLA Tango cells, beta-arrestin recruitment, luciferase luminescence, 18 h; 44,000 tested, under 10 active; P07550; Potency, µM (titrated, usually from 46.1 µM), most hits filed as activators;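 also: potency is read from the fitted curve at half-maximal effect; 0% = DMSO and full agonism = EC100 isoproterenol or metaproterenol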
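Luminescence read-out: arrestin recruitment to recombinant beta2-AR releases tTA, inducing luciferase. Cells exposed 18 hr at 37 degrees C to up to 46 microM compound; %Activity from corrected signal, concentration-response curves classified by r2, magnitude and efficacy.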
FH mod: Identification of activators of human fumarate hydratase by quantitative high-throughput screening. Fumarate hydratase, mitochondrial (Homo sapiens), P07954. FH coupled MDH/diaphorase resazurin fluorescence, 15 min. Potency, µM (titrated, usually from 79.9 µM), inactives show top-dose activity change, negative = inhibition, hits mostly inhibitors. 54,000 compounds, 0.22% hits; also: potency is read from the fitted curve at half-maximal effect; % is scaled to controls: 0 for no effect and ±100 for the full control effect; the screen sought activators but most active calls are inhibition curves; nearly all actives have a fitted effect of over 45% in size
Target sequence (P07954 whole entry, looked up): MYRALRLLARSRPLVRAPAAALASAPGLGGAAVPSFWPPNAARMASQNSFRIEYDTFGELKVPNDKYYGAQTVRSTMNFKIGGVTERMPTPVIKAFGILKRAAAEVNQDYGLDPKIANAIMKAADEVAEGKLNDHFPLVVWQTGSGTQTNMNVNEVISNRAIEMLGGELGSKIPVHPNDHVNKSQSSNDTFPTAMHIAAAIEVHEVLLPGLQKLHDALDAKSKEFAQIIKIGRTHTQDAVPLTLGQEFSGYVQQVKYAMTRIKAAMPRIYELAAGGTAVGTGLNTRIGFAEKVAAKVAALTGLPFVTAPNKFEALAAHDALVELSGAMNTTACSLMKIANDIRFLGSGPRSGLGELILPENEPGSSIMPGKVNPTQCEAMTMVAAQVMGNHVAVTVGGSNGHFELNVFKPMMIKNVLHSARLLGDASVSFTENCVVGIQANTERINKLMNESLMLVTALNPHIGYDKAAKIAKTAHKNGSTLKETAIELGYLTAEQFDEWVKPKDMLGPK
HTT prom inh: inhibitors of huntingtin promoter activity. Potency, µM (doses to about 57.5 µM), for inactives: at the top dose activity change, negative = inhibition, actives largely listed as inhibitors. HEK293 HTT promoter firefly luciferase reporter, 24 h. 48,000 compounds, 0.93% hits; also: potency is read from the fitted curve at half-maximal effect; nearly all actives have a fitted effect of over 50% in size
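Firefly luciferase readout (Dual-Glo, 10 min RT) after 24 h, 37 °C compound exposure (final up to 57.5 uM) of HEK293 reporter cells cultured 24 h beforehand; PTC124 at 50 uM final as control inhibitor; activity scaled vehicle 0%, zero RLU -100%.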
HTT-AS promoter: HTT-AS promoter activation. HEK293 HTT-AS promoter firefly luciferase reporter, 24 h; response scale: percent change from vehicle, -100% = no light. Potency, µM (doses to about 57.5 µM), for inactives: at the highest dose activity change, positive = activation, usual class: activators. 48,000 compounds, 0.24% hits; also: potency is read from the fitted curve at half-maximal effect; nearly all actives have a fitted effect of over 55% in size
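Firefly luciferase readout (Dual-Glo, 10 min RT) after 24 h, 37 °C compound exposure (final up to 57.5 uM) of HEK293 reporter cells cultured 24 h beforehand; PTC124 at 50 uM final as control inhibitor; activity scaled vehicle 0%, zero RLU -100%.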
GALC G270D up: enhancers of human galactocerebrosidase G270D mutant activity in cells; 45,000 compounds, 0.1% hits; 145M-Twi-hGALC-G270D cells (Twitcher mouse brain line with human GALC G270D), HMU-beta-Gal fluorescence, 48 h; P54803; Potency, µM (doses to about 57.5 µM), most hits filed as activators; also: potency is read from the fitted curve at half-maximal effect; 0% is about no effect; nearly all actives have a fitted effect of over 65% in size
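Brain-derived Twitcher mouse 145M-Twi cells stably expressing human GALC-G270D or wild-type GALC, treated live, then residual GALC activity read by fluorescence of HMU-b-Gal substrate (0.1 mM final) in citrate-phosphate buffer pH 5.2 with sodium taurocholate. Signal increase indicates enhancement.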
GPR32 ag: activates human resolvin D1 receptor GPR32; O75388; CHO-K1 GPR32 beta-arrestin PathHunter luminescence, 90 min; zero percent set by DMSO-only wells; activation, % at 76.9 µM; 48,000 compounds, 2.5% hits; AID 1346428;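 active = activation of at least 60% and not above a set upper limit, about 1 call in 100 departs from these limits; inconclusive = activation of 40% to 60%, or above that upper limit; inactive = activation under 40%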; also: 0% is about no effect
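PathHunter enzyme-fragment complementation, CHO-K1 GPR32 stable line; 2,500 cells/well, overnight attach; cpd 90 min 37 °C 5% CO2; detection reagent 1 h RT; chemiluminescence. DMSO = EC0.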
Active calls of the source: *; i = inactive; ? = inconclusive; / = no result shown; ! = a repeat was not active; [ ] = another dose, or the depositor's remark. Sampled rows, rich in hits. Any-hit rate of the full collection: about 3.7%. Unless noted, calls follow the shape of the dose curve; as a rule, active = well fitted curve in the direction sought with a large enough effect; inconclusive = small, poorly fitted or top-dose-only effect, or another doubt; inactive = no such curve, though single readings can be large; an effect the other way counts as inactive or inconclusive.

SMILES	B2AR arrestin ag	FH mod	HTT prom inh	HTT-AS promoter	GALC G270D up	GPR32 ag
Cc1cccc(OCC(=O)Nc2ccc3oc(-c4ccccc4F)nc3c2)c1	i	3.0%	18.5%	?	i	120.6*
COc1cc(C(=O)NC2CCN(C)CC2)c(F)cc1Nc1ncc2c(n1)N(C1CCCC1)CC(F)(F)C(=O)N2C	/	-6.5%	/	/	/	/
O=S(=O)(NCCc1csc(-c2cccc(F)c2)n1)c1cc(F)ccc1F	i	-20.4%	-32.3%	-17.0%	i	24.6
COc1ccc(C(=O)NCCc2csc(-c3ccc(Cl)cc3)n2)cc1	i	?	?	-18.7%	i	86.6*
CCOC(=O)c1cccc(NC(=O)c2cc3cc4cc(OC)ccc4nc3s2)c1	i	-1.1%	7.7%	-9.3%	i	100.8*
Cc1ccc(C)c(CN2C(=O)C(O)(c3c(C)[nH]c4ccccc34)c3ccccc32)c1 (stereo unspecified)	i	-7.5%	?	-25.9%	i	-11.0
Cc1nn(C)c2c1c(C(F)(F)F)cc(=O)n2CC(=O)N1CCN(c2ccccc2F)CC1	i	-18.7%	-2.1%	2.6%	i	-8.2
CCC(CC)C(=O)Nc1nnc(SCc2cc(=O)c3ccccc3[nH]2)s1	i	1.0%	?	-45.3%	i	99.0*
CC(NC(=O)Cc1cc(F)cc(F)c1)C(=O)NC1C(=O)N(C)c2ccccc2-c2ccccc21 (stereo unspecified)	/	6.8%	/	/	/	/
CC(=O)c1cc(-c2ccc(F)cc2)n(CCC(=O)NCc2ccccc2C)c1C	i	/	/	/	/	-9.7
Cc1ccc(NC(=O)C2CCN(S(=O)(=O)c3cccc4nsnc34)CC2)cc1F	i	-35.3%	-19.4%	-16.0%	i	93.3*
CCOc1ccc(CCNC(=O)c2ccc3nc(N4CCC(C)CC4)sc3c2)cc1OCC	i	-6.0%	?	-77.0%	i	-5.2
CC(C)OCc1cc(CN2CCN(c3ccccc3)CC2)c(O)c2ncccc12	?	?	12.6µM*	-43.2%	i	-7.6
CCN(CC)CCOc1ccc(C(=C(Cl)c2ccccc2)c2ccccc2)cc1	/	5.6%[53.3 µM]	-9.3%	24.3µM*	/	/
Clc1ccc(Cn2c(Cc3ccccc3)nc3ccccc32)cc1	/	-19.2%	/	/	/	/
Cc1ccc(NC(=O)c2cccc(N3CCCS3(=O)=O)c2)cc1C	i	-42.3%	51.9%	2.24µM*	i	39.2
CSc1ccc(CNC(=O)Cn2nc(N3CCN(c4ccccc4)CC3)ccc2=O)cc1	i	-8.6%	-0.9%	-19.0%	i	94.5*
CCc1ccc(OCC(=O)Nc2ccc(Cl)c(-c3nc4cc(C)cc(C)c4o3)c2)cc1	i	/	/	/	/	-4.8
O=C(CSc1nnc(-c2ccc([N+](=O)[O-])cc2)o1)Nc1ccccc1	i	-1.3%	66.7%	1.78µM*	i	-43.2
Cc1cc(-n2ccnc(NCCc3ccc(S(N)(=O)=O)cc3)c2=O)ccc1Br	i	-3.4%	-47.4%	-27.3%	i	119.9*
O=C(COc1ccccc1)Nc1nnc(SCc2cc(=O)c3ccccc3[nH]2)s1	i	-9.3%	?	-37.1%	i	?
OC1(c2ccc(Cl)c(C(F)(F)F)c2)CCN(CCCC(c2ccc(F)cc2)c2ccc(F)cc2)CC1	/	-22.1%	?	-91.5%	i	64.5*
C=C1C(=O)O[C@@H]2/C=C(\CO)CC/C=C(/C=O)C[C@H](O)[C@@H]12	/	-2.2%	/	/	/	/
Cc1ccc(Cl)c(Nc2ccccc2C(=O)O)c1Cl	/	?	-1.0%	-9.2%	i	103.0*!
CCOc1ccc(NC(=O)c2sc3ccccc3c2Cl)cc1	i	/	/	/	/	69.9*
SMILES	B2AR arrestin ag	FH mod	HTT prom inh	HTT-AS promoter	GALC G270D up	GPR32 ag
COc1ccc(-c2cc3nc(C)c(CCC(=O)Nc4ccccc4C(C)=O)c(C)n3n2)c(OC)c1	i	-5.9%	14.1µM*	-75.9%	i	29.1
CC(=O)Nc1cccc(-c2nnc(SCC(=O)c3ccc([N+](=O)[O-])cc3)o2)c1	i	-14.2%	-24.1%	5.3%	i	?
COc1ccccc1NC(=O)c1cc2ccc3cccnc3c2[nH]1	i	-28.7%	57.4%	?	i	92.6*
COc1ccccc1N1CCN(CC(O)COc2ccc(Cl)c(C)c2)CC1 (stereo unspecified)	i	-4.1%	6.7%[11.5 µM]	16.3%[11.5 µM]	i	118.4*
COc1ccc(C(=O)NCCc2csc(-c3ccc(Cl)cc3)n2)c(OC)c1	i	35.5µM*	?	-23.0%	i	70.2*
COC(=O)c1c(SC)nc2ccccc2c1OCc1ccc(C)cc1C	i	35.5µM*	?	-25.8%	i	-12.9
CCc1ccc2nc(N3CCC(C(=O)O)CC3)sc2c1	i	-11.2%	10µM*	-75.0%	i	37.4
O=C(Nc1ccccc1Br)NC1CCN(c2ccc(C(F)(F)F)cn2)C1 (stereo unspecified)	/	-2.8%	/	/	/	/
COc1ccccc1-c1cc2nc(C)c(CCC(=O)Nc3ccc(Br)c(C)c3)c(C)n2n1	i	-15.4%	?	-50.5%	i	-0.6
CC1=C(c2ccc(NC(=O)c3c(F)cccc3F)cc2)CN(c2nccs2)CC1	/	-15.6%	/	/	/	/
C=C1C(=O)OC[C@@H]1C/C=C(\C)CC1CC(C)C(=O)O1 (stereo partly specified)	/	5.5%	/	/	/	/
CCN1CCN(CCCNC(=O)CS(=O)(=O)Cc2nc(-c3ccccc3C)oc2C)CC1	i	6.5%	-16.7%	-16.1%	i	0.3
COc1cccc(NC(=O)C2CCN(S(=O)(=O)c3cc(-c4noc(C)n4)ccc3C)CC2)c1	i	-25.6%	12.6µM*	-53.4%	i	-7.6
Cc1ccccc1-c1nc2cc(NC(=O)Cc3ccc(Cl)cc3)ccc2o1	i	4.1%	1.1%	-7.1%	i	118.0*
CCOC(=O)c1cnc2ccc(OC)cc2c1NCCc1ccccc1	i	-15.3%	31.6µM*	-76.6%	i	-5.0
Cc1ccc(-n2ncc3c(NCCc4ccccc4)ncnc32)cc1	i	-3.0%	17.1%	?	i	93.5*
